# PubChem BioAssay AID588453 (National Center for Advancing Translational Sciences (NCATS), 2011)
# Out of some 390,000 compounds screened, about 4,000 (1%) were called active. About 4% were inconclusive and are not listed. For the sample, actives were picked, then their nearest neighbours and some compounds at random. Unmarked numbers belong to inactive results. Calls follow the shape of the dose curve; as a rule, active = well fitted inhibition curve with a large enough effect; inconclusive = small, poorly fitted or top-dose-only effect; inactive = no such curve, though single readings can be large or run the other way.
# Target: Thioredoxin reductase 1, cytoplasmic (Rattus norvegicus) (UniProt O89049)
# Assay: qHTS Assay for Inhibitors of Mammalian Selenoprotein Thioredoxin Reductase 1 (TrxR1): qHTS; also: nearly all actives have a fitted effect of over 65% in size
# Conditions: recombinant rTrxR1, NADPH fluorescence consumption, selenite substrate; series mostly up to 114 µM; activity change, negative = inhibition: at the top concentration
# Description: The selenoprotein thioredoxin reductase (TrxR; EC 1.8.1.9) is a FAD containing homodimeric pyridine nucleotide-disulfide oxidoreductase with many cellular roles. Together with NADPH and its prime substrate thioredoxin (Trx), the enzyme forms the core of the Trx system. The mammalian Trx system exerts a wide spectrum of functions including redox regulation, antioxidant defense, regulation of transcription factors as well as support of cell growth and replication. Many of these functions involve the reduction of Trx, which may subsequently reduce a number of different substrates including ribonucleotide reductase, peroxiredoxins or NFkB. Mammalian TrxR itself also has a broad substrate specificity, reducing both protein and non-protein substrates, including low molecular weight compounds such as dehydroascorbate, lipoic acid, ubiquinone, and juglone. In addition, several drugs in clinical use for anticancer treatment are indeed known to target TrxR1.
# This BioAssay is a validation of an NADPH fluorescence-based, dual-purpose qHTS rTrxR1 assay designed to find potential inhibitors and substrates of rTrxR1. For this particular BioAssay, actives are potential inhibitors. See related BioAssay for substrate data deposition.
# NIH Molecular Libraries Probe Production Network [MLPCN]
# NIH Chemical Genomics Center [NCGC]
# Assay Provider: Elias Arner, Karolinska Institute
# Assay protocol: 2 uL of reagents (buffer in column 4 as negative control and 90 nM rTrxR1 in columns 1-3 and 5-48) were dispensed into Greiner black solid-bottom 1,536-well assay plates, followed by 1 uL of NADPH (400 uM final concentration) to each well. The plates were centrifuged at 1000 rpm for 15 seconds and subsequently incubated for 5 min at room temperature (~22 deg C) to allow for rTrxR1 reduction. Compounds (23 nL) were then transferred via Kalypsys pin tool equipped with 1536-pin array (10 nL slotted pins, V&P Scientific, San Diego, CA). In addition, a duplicate 2-fold serial dilution of the control compounds auranofin, a known gold-based TrxR1 inhibitor, and juglone (5-hydroxy-1,4-naphthoquinone), a natural TrxR1 substrate, were pin-transferred to columns 2 and 3, respectively. After incubation for 15 min at room temperature (~22 deg C), 1 uL of selenite (400 uM final concentration) were dispensed to each well. The plate was immediately transferred to a ViewLux high-throughput CCD imager (PerkinElmer), wherein kinetic measurements of NADPH fluorescence (Ex 340 nm, Em 450 nm) were acquired (8 minute kinetic read, see Table 1). Read 1 was utilized to assess the capacity of a compound to serve as an rTrxR1 substrate, i.e. a decrease in NADPH fluorescence compared to the no-compound background is an indication of a substrate behavior for that particular compound. For inhibitory activity of a compound, delta values, computed as the difference in fluorescence intensity between the first and last reads of an 8-minute time kinetic window, were used. All reagents were diluted in an assay buffer consisting of 50 mM Tris-HCl, pH 7.5, 2 mM EDTA, and 0.01% Tween-20.
# Throughout the screen, reagent bottle and all liquid lines were made light-tight to minimize reagent degradation. All screening operations were performed on a fully integrated robotic system (Kalypsys, San Diego, CA) containing one RX-130 and two RX-90 anthropomorphic robotic arms (Staubli, Duncan, SC). Library plates were screened starting from the lowest and proceeding to the highest concentration, and a 'double-pinning' step of the highest concentration was required to access higher concentrations of compounds. Vehicle-only plates, with DMSO being pin-transferred to the columns 5-48, were inserted uniformly at the beginning and the end of each library in order to monitor and record any shifts in the background, which can be affected by reagent dispensers or loss in enzyme activity over time. […]
# % is scaled to controls: 0 for no effect and ±100 for the full control effect; potency is read from the fitted curve at half-maximal effect.
# Sequence of Thioredoxin reductase 1, cytoplasmic (Rattus norvegicus) (O89049 whole entry, looked up): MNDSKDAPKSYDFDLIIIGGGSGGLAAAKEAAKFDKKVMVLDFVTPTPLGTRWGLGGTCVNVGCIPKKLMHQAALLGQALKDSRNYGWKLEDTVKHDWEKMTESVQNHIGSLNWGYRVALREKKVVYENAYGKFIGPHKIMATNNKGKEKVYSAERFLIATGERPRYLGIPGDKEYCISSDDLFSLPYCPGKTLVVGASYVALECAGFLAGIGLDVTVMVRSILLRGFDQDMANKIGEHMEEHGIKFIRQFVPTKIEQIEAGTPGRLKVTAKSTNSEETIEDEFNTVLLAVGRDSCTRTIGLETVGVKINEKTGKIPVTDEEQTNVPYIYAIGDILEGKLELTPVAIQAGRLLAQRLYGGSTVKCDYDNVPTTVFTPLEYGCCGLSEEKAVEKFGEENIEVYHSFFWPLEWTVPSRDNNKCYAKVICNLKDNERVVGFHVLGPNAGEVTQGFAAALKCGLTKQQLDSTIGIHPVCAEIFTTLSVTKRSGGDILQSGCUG
Compound,"activity change, negative = inhibition",Potency
Cc1cccc(-c2nnc(SC(C)C(=O)Nc3ccccc3)n2C)c1 (stereo not given),6.51%,–
O=C(CCn1nnc2ccccc21)OCC(=O)c1ccc([N+](=O)[O-])cc1,25.8%,–
CCC(=O)N1CCc2cc(Br)cc(S(=O)(=O)CCC(=O)NCc3ccccc3OC)c21,13.2%,–
Cc1ccc(C(=O)Nc2ccc3[nH]c(=O)c(=O)[nH]c3c2)cc1,1.15%,–
Cc1nc2ccccn2c(=O)c1NC(=O)c1c(F)cccc1F,16.1% [at 57.1 µM],–
CCOc1ccc(N(Cc2ccccc2)C(=O)c2nc(S(C)(=O)=O)ncc2Cl)cc1,–,2.24 µM (active)
COc1ccc(CNC(=O)c2cc3c(=O)[nH]c4ccc(C)cc4c3s2)c(OC)c1,25.7%,–
O=S(=O)(c1ccc(Cl)cc1)c1nnn2c1nc(NC1CCCC1)c1sccc12,29.3%,–
CC(C)[C@@H]1NC(=O)c2cc([N+](=O)[O-])cc(I)c2NCCC[C@@H](C(=O)NC(CC(=O)O)C(N)=O)NC(=O)[C@H](CO)NC1=O (stereo not given in full),-3.78%,–
O=C1CN(Cc2ccccc2)S(=O)(=O)c2ccccc21,-21.6%,–
COc1cc(COCC(O)CN2CCN(Cc3ccc4c(c3)OCO4)CC2)cc(OC)c1OC (stereo not given),9.46% [at 57.1 µM],–
CCC(=O)Nc1nnc(S(=O)(=O)N(CC(C)C)c2ccccc2)s1,14.3% [at 57.1 µM],–
Cc1ccc(CCNC(=O)c2ccc3c(c2)N(Cc2cc(C)ccc2C)C(=O)c2ccccc2S3=O)cc1 (stereo not given),33.3%,–
Cc1sc(NC(=S)NC(=O)c2cccs2)nc1-c1ccc(CC(C)C)cc1,16.1%,–
C(=Nc1ccc(/C=C/c2ccnc3ccccc23)cc1)Nc1ccc(/C=C/c2ccnc3ccccc23)cc1,-1.09%,–
CCOc1ccc(C(=O)CCC(=O)NC2=NCCS2)cc1,1.42%,–
O=C(Nc1ccc2nc(SCC(=O)N3CCCc4ccccc43)sc2c1)c1ccc(Cl)cc1,38.1%,–
COc1ccc(-c2ccc(OC)c(C3C4C=CCC(C)C4C(=O)N3Cc3ccccc3)c2)cc1C (stereo not given),-6.11%,–
Nc1nc(Sc2ncccc2[N+](=O)[O-])n[nH]1,15.9%,–
O=C(C1CCC(Cn2c(=O)c3sccc3n(Cc3ccccc3F)c2=O)CC1)N1CCCCC1 (stereo not given),44.2% [at 57.1 µM],–
Cc1cc(C)cc(C(=O)NC2C(=O)N3C(C(=O)O)=C(CSc4nnc(C)s4)CSC23)c1 (stereo not given),–,8.91 µM (active)
Cc1ccc(C)c(S(=O)(=O)c2nnn3c2nc(N2CCOCC2)c2sccc23)c1,34.2%,–
COc1ccccc1N1CCN(C(CNC(=O)C(=O)NCc2ccc(C)cc2)c2cccnc2)CC1 (stereo not given),6.53%,–
COC(=O)C1=C(C)N(c2ccc(C)cc2)/C(=C/c2ccc(O)cc2)C1=O,9.2%,–
SCc1nc2ccc(Cl)cc2[nH]1,14.2%,–

Compound,"activity change, negative = inhibition",Potency
Cc1nn(-c2ccc(N3CCCCC3)nn2)c(C)c1CCC(=O)NCc1ccc(F)cc1,15.3% [at 57.1 µM],–
O=C(Nc1ccc2oc(-c3ccc(O)c(Br)c3)nc2c1)c1cc2ccccc2o1,13.4%,–
CC(C)CNC(=S)NC(=O)c1ccc(Cl)cc1,–,14.1 µM (active)
O=C(CC(n1cncn1)C(Cl)(Cl)Cl)c1ccc([N+](=O)[O-])cc1 (stereo not given),–,3.55 µM (active)
Cc1ccc(OCC(=O)c2cc(C)n(Cc3ccco3)c2C)c([N+](=O)[O-])n1,-0.57%,–
CCOC(=O)c1c(NC(=O)CSc2cn(CCNC(=O)c3cccc(C(F)(F)F)c3)c3ccccc23)sc2c1CCC2,16.1% [at 11.4 µM],–
O=C(c1noc2c1CCCC2)N1CCc2ccccc2C1,6.82%,–
Cc1noc2ncnc(NCc3ccccc3Cl)c12,3.77%,–
Cc1cccc(CS(=O)(=O)c2ncc(Cl)c(C(=O)Nc3ccc(F)cc3)n2)c1,–,7.94 µM (active)
O=C(Nc1nnc(C2CC(=O)N(c3ccc(Cl)cc3)C2)s1)c1ccco1 (stereo not given),35.7%,–
CCc1ccc(NC(=O)CCCc2nnc3n(CCCOC)c(=O)c4sccc4n23)cc1,23.7%,–
O=C(/C=C/c1ccc(Cl)cc1Cl)c1cccnc1,–,4.47 µM (active)
CCOc1ccc(C(=O)CCN2CCOCC2)cc1,–,3.16 µM (active)
Cn1c(SCC(=O)Nc2cccc(NC(=O)c3cccs3)c2)nnc1-c1ccncc1,11.5% [at 57.1 µM],–
Cc1cccc(N2CCN(C(c3ccc(N(C)C)cc3)c3nnnn3C(C)(C)C)CC2)c1C (stereo not given),–,11.2 µM (active)
Cc1cccc(C(=O)Nc2ccc(S(=O)(=O)N3CCCCC3c3cccnc3)cc2)c1 (stereo not given),20.3% [at 57.1 µM],–
CC(C)(C)c1ccc(C(=O)C[N+]2(C)CCCc3ccccc32)cc1 (stereo not given),7.97%,–
Cc1ccccc1-n1nc(C)c2cc(C(=O)NC3CC3)sc21,3.32%,–
NC(=O)C1CCN(C(=O)c2ccc(F)c(S(=O)(=O)N3CCOCC3)c2)CC1,14.1%,–
O=C(CCSCc1ccccc1F)N1CCN(c2ccc(Cl)cc2)CC1,2.41% [at 57.1 µM],–
O=C(CSc1nnc(-c2cccnc2)n1CCc1ccccc1)NCc1ccccc1,7.54%,–
CCOC(=O)Nc1ccc(S(=O)(=O)N(C)C(C)C)cc1,23%,–
O=c1[nH]c2ccccc2n2c(-c3ccccc3)nnc12,–,0.708 µM (active)
COc1cccc(C(=O)CC(=O)C(=O)Nc2ccc([N+](=O)[O-])cc2C)c1,-9.02%,–
O=C(OCc1ccccc1F)c1ccc2c(c1)OCCO2,16.1%,–
